8 compounds from PubChem BioAssay (NCI) can be followed below.

Compounds without any hit were thinned out: in the full panel of roughly 83,000, 20% have a hit.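 A percent growth of 40 corresponds to 60% growth inhibition; 0 means no net growth; -100 means all cells died. Active threshold: below 10.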 Unmarked numbers belong to inactive results. Active and inactive are the calls of the source.

What all share (test): NCI-60 one-dose screen, 48 h (100 = growth as untreated, 0 = no growth, -100 = all killed)
Common to all, as to details: 10 µM unless noted

The subject of assay [1] is NCI-H23 lung.
Assay [2] has as its system NCI-H226 lung.
The test system of assay [3] is NCI-H322M lung.
Assay [4] has as its system HOP-62 NSCLC.
Assay [5] has as its system NCI-H460 lung.
Assay [6] has as its system HOP-92 NSCLC.
Assay [7] relates to NCI-H522 lung.
In assay [8] the test system is A549/ATCC NSCLC.
For assay [9], the system named is 786-0 renal.
Assay [10] relates to COLO 205 colon.
The test system of assay [11] is DU-145 prostate.
For assay [12], the system named is K-562 leukemia.
Assay [13] relates to MALME-3M melanoma.
Assay [14] relates to MDA-MB-231 breast.
Assay [15] has as its system RXF 393 renal.
The test system of assay [16] is SF-268 CNS.
Assay [17] concerns SF-295 CNS.
In assay [18] the test system is SF-539 CNS.
Assay [19] relates to UACC-257 melanoma.
Assay [20] deals with M14 melanoma.

Take `N#Cc1c(NC(=O)c2cccc(Br)c2)sc2c1CCCC2`: the growth in [1] was 91%; in assay [2], 89.8%; in assay [3] it was 79.1%; in [4], 83.3%; in [5], 75.3%; in [6] it was 86.2%. In addition, the growth in [7] is 75.9%; in assay [8] it was 75.2%; in assay [9], 82.6%; in [10] it was 94.2%; in assay [11], 89.7%; in [12] it was 22.5%. Further, the growth is 62.4% in assay [13]; 82.2% in [14]; 96.8% in [15]; 97.6% in assay [16]; 80.8% in assay [17]; 86.6% in [18]. Further, the growth in [19] was 83.4%; in [20], 72.2%.
Regarding `COc1ccc(Nc2nc(N)nc3c2CCc2occc2-3)cc1`, the growth in assay [1] was 92.4%; in assay [2], 97.1%; in assay [3], 95.3%; in assay [4], 98.4%; in assay [5], 108%; in [6] it was 99.6%. For the same compound, the growth in [7] is 76.9%; in [8] it was 103%; in assay [9], 95.5%; in assay [10] it was 116%; in assay [11] it was 102%; in [12] it was 92.4%. The growth in assay [13] was 110%; in assay [14], 99.5%; in assay [15], 114%; in assay [16] it was 100%; in [17], 86.2%; in assay [18], 96.8%. In assay [19], the growth was 108%.
`COc1ccccc1OCC(=O)N1CCCCCC1`: the growth in assay [1] is 92.8%; in assay [2], 92.1%; in [3], 105%; in assay [4] it was 104%; in [5] it was 105%; in [6] it was 82.8%. For the same compound, the growth in [7] was 96%; in assay [8], 92.1%; in assay [9], 117%; in assay [10], 110%; in [11], 107%; in [12], 83.3%. Moreover, the growth in assay [13] is 89.2%; in [14] it was 113%; in [15] it was 97%; in assay [16] it was 108%; in assay [17], 106%; in assay [18], 104%. Further, the growth in assay [19] was 93.3%.
On to `COC(=O)N[C@H]1CCc2cc(OC)c(OC)c(OC)c2-c2ccc(SC)c(=O)cc21`, for which the growth in assay [1] is 23.3%; in assay [2], -3.52% (active); in [3], 29.8%; in [4], 23.4%; in [5], 2.04% (active); in assay [6], 15.2%. The growth in assay [7] is -17.9% (active); in assay [8] it was 13.6%; in [9], 14.1%; in [10], -18.6% (active); in assay [11], 1.4% (active); in assay [12], 9.06% (active). The growth in [13] was 37.3%; in [14], -22.3% (active); in [15] it was 22.5%; in assay [16], 15.9%; in assay [17] it was 7.65% (active); in assay [18], -27.6% (active). In addition, in [19], the growth was 59.4%.
In the case of `BrC(Br)(Br)c1cnc2ccccc2n1`, the growth in assay [1] is 64.2%; in assay [2], 21.3%; in assay [3] it was 74.9%; in assay [4], 60%; in assay [5] it was 8.61% (active); in [6] it was 7.52% (active). Besides, the growth in assay [7] is -61.3% (active); in assay [8], 34.6%; in assay [9] it was 67.7%; in [10], -86.4% (active); in assay [11], 4.36% (active); in [12], 1.19% (active). The growth in [13] was -10.4% (active); in [14], 46%; in assay [15] it was -31.5% (active); in assay [16] it was 54.5%; in [17], 74.3%; in assay [18], 27.2%. In addition, the growth in assay [19] is 39.9%.
As for `COc1cc2c(cc1[N+](=O)[O-])-c1ccc([N+](=O)[O-])cc1/C2=N\O`, the growth was 88.2% in assay [1]; 66% in [2]; 113% in assay [3]; 110% in assay [4]; 84% in assay [5]; 100% in [6]. Also, the growth in assay [7] is 51.2%; in assay [8] it was 83.5%; in assay [9] it was 79.6%; in assay [10] it was 79.6%; in [11], 120%; in assay [12], 88.7%. The growth is 116% in assay [13]; 87.4% in assay [14]; 79.8% in assay [15]; 89.6% in assay [16]; 77.2% in [17]; 84.9% in [18]. Besides, the growth is 97.9% in assay [19] and 93.9% in assay [20].
On to `CCCCCCCC(=O)Nc1nc2[nH]c(CN3CCN(Cc4cccc(I)c4)CC3)c(CN3CCN(Cc4cccc(I)c4)CC3)c2c(=O)[nH]1`, for which the growth in [1] was -24.5% (active); in assay [2] it was 66.4%; in assay [3] it was -60% (active); in assay [4], -88.6% (active); in assay [5], -75% (active); in [6], -67.3% (active). For the same compound, the growth is -58.8% (active) in assay [7]; -81.6% (active) in [8]; -98% (active) in [9]; -81.2% (active) in [10]; -83.5% (active) in assay [11]; -43.8% (active) in assay [12]. Further, the growth in [13] is -49.9% (active); in assay [14], -89.8% (active); in assay [15], -96.1% (active); in [16], -82.9% (active); in assay [17] it was -69.5% (active); in [18], -89.4% (active). Besides, the growth in assay [19] was -33% (active); in [20], -56.6% (active).
With `CC(=O)OC1CCC2(C)C(CCC3C4CC=C(C(C)=O)C4(C)OC(=O)CC32)C1` (stereo unspecified), the growth was 34.7% in assay [1]; 45% in assay [2]; 95.7% in assay [3]; 61% in [4]; 78.1% in [5]; -21.2% (active) in assay [6]. Besides, the growth is -81.1% (active) in assay [7]; 59.1% in assay [8]; 64% in assay [9]; 2.72% (active) in assay [10]; 38.2% in assay [11]; -12.4% (active) in assay [12]. The growth in [13] was -25.6% (active); in assay [14], 35.3%; in assay [15] it was -60.5% (active); in assay [16], 53%; in [17] it was 73.1%; in assay [18], 61.7%. Besides, the growth is -74.9% (active) in assay [19] and -31.6% (active) in [20].
